Data from PubChem BioAssay.
The list shows a part of the results. The source made the active and inactive calls.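 How the source made its calls, unless noted: active means mean inhibition over three repeats above about 26% taken from the earlier screen (limit read from the data); inactive means the rest.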

Assays:
[1] = system: TLR4-MyD88 interaction (human), BLA complementation; test: disruptors of TLR4 binding to MyD88 – cell-based, HeLa CL3-4, BLA complementation, FRET ratio, confirmation (AID 941;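 active means mean inhibition across three repeat runs above about 25% carried over from the earlier screen, limit read from the data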;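 further: plate controls were DMSO only for no effect and clavulanic acid blocking BLA at full dose for full effect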); settings: CCF4 FRET ratio, at 8.4 µM, hits give high values
[2] = BLA reporter interference in HeLa cells – cell-based, full-length BLA, CCF4 FRET ratio, artefact control for TLR4-MyD88 binding inhibitor project, confirmation (AID 1237); settings: at 8.4 µM, hits give high values;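 further: HeLa cells stably expressing beta-lactamase reporter as counterscreen for TLR4-MyD88 inhibitors; 0% = DMSO and 100% = clavulanic acid full inhibition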
[3] = molecular target: Toll-like receptor 9 (Homo sapiens) (UniProt Q9NR96); test: disruptors of TLR9 binding to MyD88 – cell-based, CHO, BLA complementation, fluorescence, triplicate, confirmation (AID 540250;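 active means mean inhibition across three repeats above about 21% taken from the earlier screen, limit read from the data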;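 further: blue over green emission ratio reports constitutive TLR9 MyD88 association via BLA complementation; 0% = DMSO vehicle wells and 100% = clavulanate BLA inhibitor wells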); settings: CCF4 FRET ratio, at 4.98 µM, hits give high values
[4] = BLA reporter readout interference – cell-based, fluorescence, artefact control for TLR9-MyD88 binding inhibitor project (AID 540251;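 active means mean inhibition above a 50% cutoff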;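 further: counterscreen of TLR9-MyD88 hits on CMV-driven BLA in CHO-K1 cells; 0% = DMSO alone and 100% = clavulanate blocking BLA; higher means less blue over green ratio so more BLA blockade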); settings: CHO-BLA cells, CCF4 FRET ratio, at 4.98 µM, hits give high values
[5] = CHO cell viability loss – luminescence, single concentration, cytotoxicity control for TLR9-MyD88 binding inhibitor project (AID 588336; in the data active means inhibition above about 11%); settings: TLR9-MyD88 CHO cells cytotoxicity, at 4.98 µM, hits give high values
[6] = molecular target: Receptor-interacting serine/threonine-protein kinase 2 (Homo sapiens) (UniProt O43353); test: inhibitors of RIPK2 association with NOD2 – fluorescence, CHO cells, BLA complementation, triplicate, confirmation (AID 624370;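 active means mean inhibition across replicates above a set limit taken from the earlier primary screen, cut at about 21% in these data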;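 further: 0% = DMSO-only wells and the high end = clavulanate BLA-blocked wells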); settings: CCF4 FRET, at 4.98 µM, hits give high values
[7] = BLA reporter readout interference – cell-based, CHO-K1 CMV-bla, CCF4 FRET, fluorescence, artefact control for NOD2-RIPK2 interaction inhibitor project, confirmation (AID 624371;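 active means mean inhibition above the low-control mean inhibition plus three low-control SD, cut at about 11% in these data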;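 further: 0% = DMSO only wells and 100% = clavulanate high control wells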); settings: CCF4 FRET ratio, counterscreen, at 4.98 µM, hits give high values
[8] = reduced OD of T4-infected AddAB+ E. coli – absorbance, E. coli V3065, T4 phage, triplicate, AddAB inhibitor project, confirmation (AID 488942;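 active means mean inhibition above a set limit taken from the earlier primary screen, cut at about 13% in these data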;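 further: higher means less bacterial growth since AddAB block lets phage replicate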); settings: E. coli V3065 expressing H. pylori AddAB, at 11.9 µM, hits give high values, T4 phage with gene 2 nonsense mutations
[9] = reduced OD of phage-infected RecBCD+ V66 E. coli – absorbance, mutant T4 phage, counter-screen for AddAB inhibitor project (AID 488955;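 active means mean inhibition above the mean of solvent-only control wells plus 3 SD, cut at about 4% in these data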;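 further: optical density read after an 18 h incubation at 37 °C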); settings: OD growth, at 11.9 µM, hits give high values
[10] = bacterial growth inhibitors – absorbance, counter-screen for AddAB inhibitor project, confirmation (AID 488956; in the data active means inhibition above about 25%); settings: bacterial viability, absorbance (AddAB counterscreen); at 11.9 µM; hits give high values
[11] = reduced OD of V66 E. coli with T4 gene 2 phage – absorbance, RecBCD inhibitor project, confirmation (AID 651982;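 active means mean inhibition over triplicates exceeding the hit threshold derived in the original primary screen, cut at about 11% in these data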); settings: E. coli V66 + T4 2- phage, growth OD; at 11.9 µM; hits give high values
[12] = bacterial growth inhibition – absorbance, high throughput, counter-screen for RecBCD inhibitor project (AID 651983; in the data active means inhibition above about 20%;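 further: E. coli strain V66 grown with compound alone and no phage infection; 0% = bacteria with DMSO vehicle only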); settings: E. coli viability, absorbance (OD) growth; at 11.9 µM; hits give high values
[13] = reduced optical density, T4-challenged addAB+ bacteria – absorbance, E. coli V3065, T4 phage, counter-screen for RecBCD inhibitor project, confirmation (AID 651984;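 active means mean inhibition above the solvent-only control wells' mean plus 3 SD, cut at about 22% in these data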;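 further: higher means less bacterial growth from phage killing when AddAB is blocked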); settings: E. coli expressing H. pylori AddAB + T4 phage, OD growth; at 11.9 µM; hits give high values; gene 2 mutant T4, recBCD-deleted host
[14] = system: HIV-1 integrase (multimerization); test: stimulation of HIV-1 integrase oligomerization – biochemical, TR-FRET, counter-screen for LEDGF/p75 integration inhibitor project (AID 1053131; in the data active means activation above about 8.9%); settings: TR-FRET HIV-1 integrase multimerization, at 7.7 µM, hits give high values
[15] = compounds disturbing TR-FRET signal readout – biochemical, HIV-1 IN multimerization, artefact control for LEDGF/p75-dependent integration inhibitor project, confirmation (AID 1053135;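 active means inhibition above the mean over all tested compounds plus 3 SD, which no compound reached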;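 further: 0% = integrase with antibodies and DMSO and 100% = antibodies without integrase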); settings: TR-FRET optical interference counterscreen, at 7.7 µM, hits give high values
[16] = system: HIV-1 integrase / human LEDGF/p75 complex; test: blockers of LEDGF/p75-dependent integrase activity – biochemical, TR-FRET, confirmation (AID 1053136; in the data active means inhibition above about 14%); settings: TR-FRET LEDGF/p75-dependent HIV-1 integration, at 3.7 µM, hits give high values
[17] = molecular target: Serine protease HTRA1 (Homo sapiens) (UniProt Q92743); test: confirming inhibition of human HTRA1 – biochemical, fluorescence polarization, confirmation (AID 540248;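 active means mean inhibition over three repeats above a set limit taken from the earlier primary screen, cut at about 37% in these data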;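 further: 0% = HTRA1 with DMSO and 100% = wells lacking HTRA1; inhibitors block probe binding so polarization drops and inhibition rises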); settings: recombinant HTRA1, FP-rhodamine activity-based probe, at 5.96 µM, hits give high values
[18] = StAR promoter reporter inhibitors, counter-screen for LRH-1 inverse agonist project, cell-based, luminescence, high throughput (AID 651611; in the data active means inhibition above about 28%); settings: StAR promoter luciferase reporter counterscreen, at 3.6 µM, hits give high values
[19] = molecular target: Nuclear receptor subfamily 5 group A member 2 (Homo sapiens) (UniProt O00482); test: NR5A2 activity suppression in reporter cells – cell-based, luminescence, confirmation (AID 651613; in the data active means inhibition above about 42%;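 further: HEK293T cells co-transfected with LRH-1 and StAR promoter luciferase reporter; 0% = vehicle wells and 100% = parental cells lacking receptor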); settings: cell-based LRH-1 luciferase reporter, inverse agonism; at 3.6 µM; hits give high values
[20] = molecular target: Steroidogenic factor 1 (Homo sapiens) (UniProt Q13285); test: inverse agonism at SF1 nuclear receptor – cell-based, luminescence, high throughput, counter-screen for LRH-1 inverse agonist project (AID 651614; in the data active means inhibition above about 44%;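 further: cells cotransfected with StAR promoter reporter and SF1 expression vector; 0% = vehicle on cells with receptor and 100% = vehicle on cells lacking receptor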); settings: cell-based SF1 luciferase reporter, at 3.6 µM, hits give high values
[21] = compounds suppressing VP16-driven luciferase signal – cell-based, luminescence, high throughput, counter-screen for LRH-1 inverse agonist project (AID 651615; in the data active means inhibition above about 33%); settings: Gal4-VP16 luciferase reporter cells, at 3.6 µM, hits give high values
[22] = BSA probe fluorescence interference – biochemical, TAMRA-labeled BSA, counter-screen for TCR-CD3 interaction inhibitor project (AID 652035; in the data active means inhibition above about 23%;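 further: 0% = buffer low control and 100% = reference high control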); settings: TAMRA-labeled BSA probe fluorescence counterscreen; at 9.4 µM; hits give high values
[23] = system: T-cell receptor (TCR)-CD3 interaction, human; test: blockers of TCR binding to CD3 – biochemical, fluorescence, TAMRA-labeled TCR probe, confirmation (AID 652036; in the data active means inhibition above about 19%); settings: TAMRA-labeled TCR probe fluorescence binding assay; at 9.4 µM; hits give high values
[24] = molecular target: (Lyso)-N-acylphosphatidylethanolamine lipase (Mus musculus) (UniProt Q8VD66); test: mouse ABHD4 hydrolase blockers, triplicate – biochemical, fluorescence polarization, confirmation (AID 720658;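 active means mean inhibition across replicates above the hit cutoff set in the primary screen, cut at about 30% in these data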;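 further: 0% = wild-type ABHD4 with DMSO and 100% = catalytically dead S159A mutant with DMSO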); settings: purified mABHD4, FP-Rh probe fluorescence polarization; at 8.92 µM; hits give high values
[25] = potentiators of IFN-gamma STAT1 reporter activity – cell-based, HTS, luciferase reporter, confirmation (AID 1262;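 active means activation above a set limit carried over from the earlier primary STAT1 screen, cut at about 140% in these data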;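 further: simple ratio to median IFN-gamma plus DMSO wells so 0% means no light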); settings: NIH 3T3 STAT1-luciferase reporter, IFN-gamma potentiation, luminescence; at 5.7 µM; hits give high values; 100% = IFN-gamma EC80 alone, no compound
[26] = enhancement of NF-kB transcriptional signalling – cell-based, HEK293T, luciferase luminescence, TNF-alpha, counter-screen for STAT1 activator project (AID 1306;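 active means activation above the mean of solvent-only control wells plus 3 SD, set per campaign, cut at about 130% in these data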;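 further: TNF-alpha given at a submaximal dose yielding about 80% of full reporter signal; values are well signal over median control so 100% means no change and 0% no light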); settings: HEK293T NF-kB luciferase reporter, TNF-alpha stimulated, at 5.7 µM, hits give high values, 100% = TNF-alpha with vehicle only
[27] = molecular target: Signal transducer and activator of transcription 3 (Homo sapiens) (UniProt P40763); test: enhancers of IL-6 STAT3 transcription – U3A cells, luciferase, luminescence, counter-screen for STAT1 activator project, confirmation (AID 1316;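 active means activation above the solvent-only control well mean plus 3 SD, set per plate batch, cut at about 110% in these data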;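 further: 0% = no luminescence and 100% = median IL-6 plus DMSO wells; higher means more STAT3 reporter activation so hits are non-selective activators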); settings: U3A cells STAT3-luciferase reporter, IL-6, luminescence; at 5.7 µM; hits give high values; 100 = IL-6 alone, no compound effect; cells lack STAT1
[28] = molecular target: Insulin-degrading enzyme (Homo sapiens) (UniProt P14735); test: cellular IDE Abeta-cleavage inhibition – fluorescence polarization, HEK cells, FAbetaB substrate, confirmation (AID 435028;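 active means mean inhibition across triplicate wells above the cutoff set by the earlier primary insulin-degrading enzyme screen, cut at about 16% in these data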;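 further: 0% = DMSO wells and 100% = 60 µM reference IDE inhibitor Ii1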); settings: at 5.59 µM, hits give high values
[29] = HEK cell viability loss – luminescence, cytotoxicity control for IDE inhibitor project (AID 449730; in the data active means inhibition above about 22%;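 further: 0% = vehicle wells and 100% = reference cytotoxic drug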); settings: HEK293 cytotoxicity, ATP luminescence; at 5.59 µM; hits give high values
[30] = molecular target: Nuclear receptor coactivator 1 (Homo sapiens) (UniProt Q15788); test: NCOA1 GAL4-fusion reporter inhibition – cell-based, luminescence, quadruplicate, confirmation (AID 588820;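 active means mean inhibition above 46.68%, the untreated control wells mean plus 3 SD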;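 further: 0% = DMSO wells and 100% = gossypol 36 µM treated wells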); settings: HEK293 GAL4-SRC1 luciferase reporter, at 3.6 µM, hits give high values
[31] = repression of VP16-driven luciferase reporter – cell-based, luminescence, high throughput, counter-screen for SRC1 inhibitor project (AID 588824; in the data active means inhibition above about 25%); settings: cell-based VP16 transactivation luciferase luminescence; at 3.6 µM; hits give high values
[32] = molecular target: Galanin receptor type 2 (Homo sapiens) (UniProt O43603); test: blockers of human galanin receptor 2 – cell-based, confirmation (AID 866; in the data active means inhibition above about 27%;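 further: cells stimulated with galanin at about its EC80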); settings: GALR2-expressing cells, antagonist mode, at 4 µM, hits give high values
[33] = nonspecific BLA reporter inhibition – CHO NFAT-bla cells, FRET readout, counter-screen for GALR2 antagonist project, confirmation (AID 867;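 active means inhibition above the mean inhibition across tested compounds plus 3 SD, cut at about 27% in these data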;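 further: 0% = 500 nM thapsigargin stimulated wells and 100% = unstimulated BSA only wells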); settings: beta-lactamase FRET, thapsigargin-stimulated, at 4.2 µM, hits give high values

Receptor-interacting serine/threonine-protein kinase 2 (Homo sapiens), sequence (O43353 whole entry, looked up): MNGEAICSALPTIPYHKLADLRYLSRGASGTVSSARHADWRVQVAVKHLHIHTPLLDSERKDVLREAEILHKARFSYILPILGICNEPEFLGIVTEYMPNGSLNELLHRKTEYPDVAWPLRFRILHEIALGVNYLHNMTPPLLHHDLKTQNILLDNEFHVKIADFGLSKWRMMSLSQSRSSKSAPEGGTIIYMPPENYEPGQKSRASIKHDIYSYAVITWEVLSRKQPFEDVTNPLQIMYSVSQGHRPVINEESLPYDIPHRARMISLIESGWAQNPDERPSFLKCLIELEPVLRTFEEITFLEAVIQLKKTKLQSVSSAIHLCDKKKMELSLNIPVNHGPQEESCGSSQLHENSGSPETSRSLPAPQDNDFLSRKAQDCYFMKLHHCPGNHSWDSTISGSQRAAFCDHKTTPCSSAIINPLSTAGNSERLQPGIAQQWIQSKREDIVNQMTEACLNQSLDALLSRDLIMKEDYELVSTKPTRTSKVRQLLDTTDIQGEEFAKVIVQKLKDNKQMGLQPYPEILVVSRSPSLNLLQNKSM
Nuclear receptor subfamily 5 group A member 2 (Homo sapiens), sequence (O00482 whole entry, looked up): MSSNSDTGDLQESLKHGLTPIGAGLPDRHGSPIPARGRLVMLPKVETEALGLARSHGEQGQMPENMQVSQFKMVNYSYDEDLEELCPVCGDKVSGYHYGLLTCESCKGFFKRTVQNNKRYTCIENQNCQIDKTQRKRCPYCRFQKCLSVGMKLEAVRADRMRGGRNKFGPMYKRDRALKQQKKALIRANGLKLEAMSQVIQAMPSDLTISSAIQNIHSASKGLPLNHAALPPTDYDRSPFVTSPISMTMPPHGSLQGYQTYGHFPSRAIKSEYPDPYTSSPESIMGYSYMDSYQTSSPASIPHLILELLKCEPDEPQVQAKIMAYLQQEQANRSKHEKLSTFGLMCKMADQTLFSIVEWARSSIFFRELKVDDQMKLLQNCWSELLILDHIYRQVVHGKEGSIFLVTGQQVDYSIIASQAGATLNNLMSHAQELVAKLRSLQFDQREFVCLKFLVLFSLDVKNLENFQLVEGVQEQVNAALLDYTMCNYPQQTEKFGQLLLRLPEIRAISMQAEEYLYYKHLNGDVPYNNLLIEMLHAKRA
Toll-like receptor 9 (Homo sapiens), sequence (Q9NR96 whole entry, looked up): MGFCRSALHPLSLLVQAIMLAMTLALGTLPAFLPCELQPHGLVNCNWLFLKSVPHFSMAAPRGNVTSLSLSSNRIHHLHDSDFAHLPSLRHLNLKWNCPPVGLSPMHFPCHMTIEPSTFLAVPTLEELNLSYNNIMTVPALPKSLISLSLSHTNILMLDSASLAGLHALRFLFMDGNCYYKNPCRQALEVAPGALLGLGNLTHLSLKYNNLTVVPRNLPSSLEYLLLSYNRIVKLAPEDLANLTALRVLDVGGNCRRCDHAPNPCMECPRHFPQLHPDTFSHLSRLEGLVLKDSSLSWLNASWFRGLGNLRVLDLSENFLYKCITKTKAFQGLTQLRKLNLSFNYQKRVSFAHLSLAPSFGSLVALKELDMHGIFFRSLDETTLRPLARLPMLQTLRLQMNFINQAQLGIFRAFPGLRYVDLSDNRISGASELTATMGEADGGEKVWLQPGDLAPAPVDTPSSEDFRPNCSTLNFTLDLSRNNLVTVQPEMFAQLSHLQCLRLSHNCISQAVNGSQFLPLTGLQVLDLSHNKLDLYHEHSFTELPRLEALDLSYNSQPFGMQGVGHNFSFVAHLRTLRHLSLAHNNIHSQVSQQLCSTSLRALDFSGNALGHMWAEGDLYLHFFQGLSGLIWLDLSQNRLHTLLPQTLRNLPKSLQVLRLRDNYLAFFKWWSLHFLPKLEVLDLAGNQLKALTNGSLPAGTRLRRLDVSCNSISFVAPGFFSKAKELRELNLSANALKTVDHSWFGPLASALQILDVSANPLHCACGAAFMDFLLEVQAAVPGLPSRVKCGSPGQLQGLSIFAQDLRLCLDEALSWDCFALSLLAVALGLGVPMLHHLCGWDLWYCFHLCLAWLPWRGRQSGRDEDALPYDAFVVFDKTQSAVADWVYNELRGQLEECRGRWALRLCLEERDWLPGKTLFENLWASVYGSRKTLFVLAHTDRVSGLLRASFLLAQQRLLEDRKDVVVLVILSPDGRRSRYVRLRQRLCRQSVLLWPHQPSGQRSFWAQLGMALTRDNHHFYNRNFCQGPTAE
Steroidogenic factor 1 (Homo sapiens), sequence (Q13285 whole entry, looked up, the tested form may be a part): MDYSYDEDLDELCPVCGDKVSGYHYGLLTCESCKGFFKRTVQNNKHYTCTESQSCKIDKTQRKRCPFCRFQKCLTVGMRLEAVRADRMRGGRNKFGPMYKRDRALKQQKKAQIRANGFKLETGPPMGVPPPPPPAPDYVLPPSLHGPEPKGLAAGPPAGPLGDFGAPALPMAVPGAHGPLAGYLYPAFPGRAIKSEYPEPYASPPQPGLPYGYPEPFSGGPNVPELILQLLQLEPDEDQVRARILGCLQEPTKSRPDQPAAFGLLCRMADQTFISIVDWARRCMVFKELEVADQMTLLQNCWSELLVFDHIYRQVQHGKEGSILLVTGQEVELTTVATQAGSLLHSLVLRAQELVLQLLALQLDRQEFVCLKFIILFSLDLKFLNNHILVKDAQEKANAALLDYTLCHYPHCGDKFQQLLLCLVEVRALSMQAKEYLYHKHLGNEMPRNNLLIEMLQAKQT
Galanin receptor type 2 (Homo sapiens), sequence (O43603 whole entry, looked up): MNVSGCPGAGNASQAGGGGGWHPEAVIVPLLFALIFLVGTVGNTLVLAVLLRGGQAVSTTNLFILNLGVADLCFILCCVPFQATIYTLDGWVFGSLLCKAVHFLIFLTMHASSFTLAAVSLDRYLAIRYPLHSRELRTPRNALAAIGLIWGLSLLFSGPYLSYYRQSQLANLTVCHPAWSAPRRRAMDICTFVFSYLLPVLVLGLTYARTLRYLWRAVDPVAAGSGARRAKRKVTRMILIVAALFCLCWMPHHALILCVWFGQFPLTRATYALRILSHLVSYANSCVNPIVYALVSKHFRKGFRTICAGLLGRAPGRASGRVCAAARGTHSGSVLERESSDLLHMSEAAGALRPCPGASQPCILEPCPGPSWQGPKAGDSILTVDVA
Nuclear receptor coactivator 1 (Homo sapiens), sequence (Q15788 whole entry, looked up, the tested form may be a part): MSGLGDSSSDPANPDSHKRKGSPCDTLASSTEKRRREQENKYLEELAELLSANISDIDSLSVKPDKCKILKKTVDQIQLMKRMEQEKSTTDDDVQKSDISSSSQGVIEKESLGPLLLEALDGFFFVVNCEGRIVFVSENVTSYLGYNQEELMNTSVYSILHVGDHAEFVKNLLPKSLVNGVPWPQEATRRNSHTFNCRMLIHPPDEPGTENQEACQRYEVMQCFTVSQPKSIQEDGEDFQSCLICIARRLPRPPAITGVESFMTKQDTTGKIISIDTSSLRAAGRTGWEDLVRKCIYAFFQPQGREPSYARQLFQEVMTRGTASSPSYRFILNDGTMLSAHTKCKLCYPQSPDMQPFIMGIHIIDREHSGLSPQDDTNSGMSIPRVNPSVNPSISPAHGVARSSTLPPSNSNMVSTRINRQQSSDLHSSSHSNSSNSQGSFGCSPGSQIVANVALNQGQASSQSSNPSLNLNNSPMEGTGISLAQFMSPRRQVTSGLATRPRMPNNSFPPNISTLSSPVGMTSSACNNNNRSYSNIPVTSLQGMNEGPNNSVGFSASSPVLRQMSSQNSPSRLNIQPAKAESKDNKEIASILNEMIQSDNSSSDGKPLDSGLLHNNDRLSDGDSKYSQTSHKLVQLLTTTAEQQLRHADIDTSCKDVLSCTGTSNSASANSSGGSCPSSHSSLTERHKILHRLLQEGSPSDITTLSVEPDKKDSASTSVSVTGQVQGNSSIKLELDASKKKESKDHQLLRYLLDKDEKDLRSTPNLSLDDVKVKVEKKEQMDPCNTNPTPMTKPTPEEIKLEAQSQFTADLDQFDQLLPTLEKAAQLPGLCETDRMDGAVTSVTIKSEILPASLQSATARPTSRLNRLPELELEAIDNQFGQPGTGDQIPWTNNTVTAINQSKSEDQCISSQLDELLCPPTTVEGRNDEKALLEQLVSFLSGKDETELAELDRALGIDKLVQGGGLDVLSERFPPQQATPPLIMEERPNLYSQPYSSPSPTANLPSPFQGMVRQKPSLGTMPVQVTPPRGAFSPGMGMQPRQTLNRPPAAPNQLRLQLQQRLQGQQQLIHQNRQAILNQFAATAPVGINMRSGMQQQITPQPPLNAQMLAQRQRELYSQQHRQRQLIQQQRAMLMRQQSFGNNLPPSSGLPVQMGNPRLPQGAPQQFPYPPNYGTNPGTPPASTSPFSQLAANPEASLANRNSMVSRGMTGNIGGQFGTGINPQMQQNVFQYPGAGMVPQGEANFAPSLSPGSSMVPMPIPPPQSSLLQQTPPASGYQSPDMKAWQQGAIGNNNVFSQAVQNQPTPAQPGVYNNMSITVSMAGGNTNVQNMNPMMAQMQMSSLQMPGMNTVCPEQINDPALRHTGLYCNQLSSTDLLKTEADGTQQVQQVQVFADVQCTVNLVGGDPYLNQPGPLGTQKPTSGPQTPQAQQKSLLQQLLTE
(Lyso)-N-acylphosphatidylethanolamine lipase (Mus musculus), sequence (Q8VD66 whole entry, looked up): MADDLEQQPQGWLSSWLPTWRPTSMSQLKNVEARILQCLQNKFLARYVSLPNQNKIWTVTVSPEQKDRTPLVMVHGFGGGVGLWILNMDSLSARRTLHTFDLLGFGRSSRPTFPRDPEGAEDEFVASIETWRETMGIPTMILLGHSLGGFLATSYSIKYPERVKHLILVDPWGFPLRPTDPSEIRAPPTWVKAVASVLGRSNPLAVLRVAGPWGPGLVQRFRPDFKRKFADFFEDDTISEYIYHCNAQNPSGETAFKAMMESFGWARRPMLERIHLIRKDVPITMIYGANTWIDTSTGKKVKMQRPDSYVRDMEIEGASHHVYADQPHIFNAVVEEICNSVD

O=C(c1ccc(Cl)cc1)c1cnc(Nc2ccccc2)s1
active: inhibition [2] 29.5%
inactive: inhibition [1] 9.98%

O=C1NC(=O)C2C1C(c1ccc([N+](=O)[O-])cc1)=NN2Cc1ccccc1 (configuration not stated)
inactive: inhibition [4] 25.6% | inhibition [5] 4.55%
active: inhibition [1] 25.8% | inhibition [2] 42.9% | inhibition [3] 25.8% | inhibition [6] 49.4% | inhibition [7] 51.9%

Cn1ccc(=Nc2ccc(NC(=O)c3ccc(N=c4ccn(C)c5ccc([N+](=O)[O-])cc45)cc3)cc2)cc1
active: inhibition [8] 99.9% | inhibition [9] 101% | inhibition [10] 101% | inhibition [11] 101% | inhibition [13] 102% | inhibition [16] 21%
inactive: inhibition [12] -7.32% | activation [14] -0.71% | inhibition [15] 2.56%

NC1=CC(=O)C(=O)c2cccnc21
active: inhibition [18] 35.9% | inhibition [19] 47.5% | inhibition [20] 45.5% | inhibition [24] 68.3% | activation [14] 45.1% | inhibition [16] 79.9%
inactive: inhibition [17] 24.5% | inhibition [21] 8.35% | inhibition [22] 6.36% | inhibition [23] 11.5% | inhibition [15] -160%

O=C(c1cc(-c2cccs2)on1)N1CCCCC1
inactive: activation (% of control) [26] 125% | activation (% of control) [27] 105%
active: activation (% of control) [25] 184%

O=C(/C=C/c1ccc(N2CCOCC2)cc1)c1ccccc1
inactive: inhibition [1] 21.1% | inhibition [28] 14.1% | inhibition [29] 15.4%
active: inhibition [2] 45.8% | inhibition [6] 29% | inhibition [7] 31.2%

COc1ccc2[nH]c3c(C)c4cc[n+](C)cc4c(C)c3c2c1
active: inhibition [31] 45% | inhibition [18] 49.8% | inhibition [19] 103% | inhibition [20] 51.9% | inhibition [21] 75% | activation [14] 9.5% | inhibition [16] 42.7%
inactive: inhibition [30] 27.3% | inhibition [15] -47.7%

O=C(Nc1ccc(Cl)cn1)c1cnn2cccnc12
active: activation (% of control) [25] 171% | activation (% of control) [27] 111%
inactive: activation (% of control) [26] 128%

COc1ccccc1N1N=C(c2cccs2)CC1c1ccccc1 (configuration not stated)
active: inhibition [32] 27.9% | inhibition [33] 39.8% | inhibition [1] 36% | inhibition [2] 70% | inhibition [3] 32.9% | inhibition [6] 51.8% | inhibition [7] 65.6%
inactive: inhibition [4] 43.5% | inhibition [5] 2.88%

COc1ccc(-n2ncc3c(N4CCCc5ccccc54)ncnc32)cc1
active: activation (% of control) [25] 209% | activation (% of control) [26] 139% | activation (% of control) [27] 112%
